Measured values taken from PubChem BioAssay (NCI).
Compounds without any hit were thinned out: in the full panel of roughly 79,000, 15% have a hit. Unmarked numbers belong to inactive results. Calls of active or inactive are those of the source. Rule as the data show it: active = growth inhibition above about 70%; inactive = the rest. *1 amine or outer side, *2 acyl side, *3 side chain or, on linkers, in order; H or OH if unused. Where a SMILES comes first, the peptide text is derived from it. Bridges are numbered along the chain shown (N, C = ends). [ ]: non-standard residue; d: D form. The star is where a group is joined. ξ: configuration not given here. ξOrn(4,5-diOH) = O=C(C(CC(O)C(O)N[*:3])N[*:1])[*:2]; ξhTyr(βξ-OH,γξ-OH) = NC(C(=O)O)C(O)C(O)c1ccc(O)cc1; ξPro(3ξ-OH,4ξ-Me) = CC1CNC(C(=O)O)C1O; X1 = CCCCC/C=C/C/C=C\CCCCCCCC(=O)*; Hyp = O=C(O)[CH]1C[CH](O)CN1

What was measured:
[1] = NCI Yeast Anticancer Drug Screen. Data for the rad50 strain (AID 155);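 also: 0% = growth of vehicle-only cultures of the same strain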; details: S. cerevisiae rad50 strain growth inhibition, active compounds read high
Outline: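 DNA repair mutant yeast, compound exposure, growth read-out; inhibition is taken relative to vehicle.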

[2] = NCI Yeast Anticancer Drug Screen. Data for the mec2-1 strain (AID 157); details: S. cerevisiae mec2-1 strain, active compounds read high
Outline: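 Test agents were screened against the mec2-1 yeast strain, with defined DNA repair or cell cycle alteration. Growth was scored as inhibition against vehicle-only controls.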

[3] = NCI Yeast Anticancer Drug Screen. Data for the sgs1 mgt1 strain (AID 161);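 also: 0% = growth of cultures given vehicle only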; details: S. cerevisiae sgs1 mgt1 strain, active compounds read high
Outline: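 Genetically altered yeast, compound exposure, growth inhibition relative to vehicle.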

[4] = NCI Yeast Anticancer Drug Screen. Data for the cln2 rad14 strain (AID 165);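 also: 0% = growth equal to vehicle treated cultures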; details: S. cerevisiae cln2 rad14 strain, active compounds read high
Outline: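 Growth of compound-exposed yeast (cln2 rad14 genotype) measured and expressed as inhibition relative to vehicle.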

[5] = NCI Yeast Anticancer Drug Screen. Data for the bub3 strain (AID 167); details: S. cerevisiae bub3 mutant strain, active compounds read high
Outline: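 In this screen, a yeast mutant lacking normal mitotic checkpoint function is challenged with compound. Relative growth versus vehicle gives the inhibition value.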

[6] = NCI Yeast Anticancer Drug Screen. Data for the mlh1 rad18 strain (AID 175); details: S. cerevisiae mlh1 rad18 strain growth inhibition, active compounds read high
Outline: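 In this whole-cell yeast screen, a strain with altered DNA damage repair is challenged with compound, and its growth is measured against matched vehicle-treated controls.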

[7] = at 5.0 µM (retest, dose inferred, filed as 0.5)
[8] = at 50.0 µM (retest, dose inferred, filed as 5.0)

| Structure (SMILES) | growth inhibition [1, 7] | growth inhibition [1, 8] | growth inhibition ([1]; at 50.0 µM) | growth inhibition [2, 7] | growth inhibition [2, 8] | growth inhibition ([2]; at 50.0 µM) | growth inhibition [3, 7] | growth inhibition [3, 8] | growth inhibition ([3]; at 50.0 µM) | growth inhibition [4, 7] | growth inhibition [4, 8] | growth inhibition ([4]; at 50.0 µM) | growth inhibition [5, 7] | growth inhibition [5, 8] | growth inhibition ([5]; at 50.0 µM) | growth inhibition [6, 7] | growth inhibition [6, 8] | growth inhibition ([6]; at 50.0 µM) |
| --- | --- | --- | --- | --- | --- | --- | --- | --- | --- | --- | --- | --- | --- | --- | --- | --- | --- | --- |
| OC(c1ccc(Cl)cc1)c1ccc(Cl)cc1 | -7% | 100% (active) | 79% (active) | -11% | 100% (active) | 98.2% (active) | -7% | 100% (active) | 75.2% (active) | -17% | 100% (active) | 85.3% (active) | -11% | 100% (active) | 98.8% (active) | -6% | 99% (active) | 85.2% (active) |
| CN(C)CC(CN(C)C)C(=O)c1ccc2c(c1)OCO2 | -8% | -30% | 84.7% (active) | -15% | -13% | 87% (active) | -10% | -20% | 92.6% (active) | -6% | -8% | 58.1% | -5% | 25% | 58.6% | 0% | -20% | 93% (active) |
| O=C(/C(Cl)=N/O)c1ccccc1 | 80% (active) | 99% (active) | 98.8% (active) | 47% | 100% (active) | 99.2% (active) | 51% | 99% (active) | 49.3% | 38% | 99% (active) | 58% | 91% (active) | 99% (active) | 99% (active) | 62% | 99% (active) | 50% |
| CCO/C=C1/N=C(c2cc(Cl)cc([N+](=O)[O-])c2)OC1=O | 4% | -7% | 11.7% | -2% | 12% | 1.3% | -15% | 2% | 13.7% | 18% | 22% | -60.5% | 6% | 5% | -8.75% | -15% | 6% | 9.15% |
| CC1(C)OC(=O)C(=NNc2ccccc2[N+](=O)[O-])C(=O)O1 | 5% | 4% | -6.9% | 2% | 19% | 5.75% | 2% | 16% | 1.25% | -2% | 12% | 29.4% | 3% | 21% | 21.5% | 2% | 7% | 18.1% |
| C[CH2][Sn]([CH2]C)([O]C(=O)c1cc(OC)c(OC)c(OC)c1)[O][Sn]([CH2]C)([CH2]C)[O]C(=O)c1cc(OC)c(OC)c(OC)c1 | 33% | 79% (active) | 1.2% | 30% | 91% (active) | 12.7% | 31% | 85% (active) | 23.6% | 8% | 61% | 21.9% | 36% | 94% (active) | 9.15% | 27% | 85% (active) | 61% |
| COc1cccc2c1C(=O)c1c(O)c3c(c(O)c1C2=O)C[C@@](O)(/C(C)=N/NS(C)(=O)=O)C[C@@H]3OC1CC(N)C(O)C(C)O1 (some centres not stated) | 42% | 94% (active) | 95.2% (active) | 18% | 80% (active) | 81.3% (active) | 12% | 77% (active) | 94.2% (active) | 15% | 52% | 70% (active) | 12% | 91% (active) | 90.5% (active) | 14% | 89% (active) | 91.6% (active) |
| Nc1ccc2ccc3cccc4ccc1c2c34 | 1% | 98% (active) | 90.3% (active) | -37% | 98% (active) | 0.45% | 1% | 98% (active) | 48.5% | -1% | 99% (active) | 62.5% | -2% | 98% (active) | 23.8% | 1% | 97% (active) | 88.9% (active) |
| Cc1ccc(NC(=O)COC(=O)c2cccc3c(=O)c4ccccc4[nH]c23)cc1 | 51% | 89% (active) | 74.8% (active) | 27% | 80% (active) | 43.3% | 40% | 89% (active) | 29.6% | 21% | 69% | 61.6% | 42% | 81% (active) | 72% (active) | 49% | 94% (active) | 49.5% |
| Oc1ccc2ccccc2c1.[Cu+2] | 1% | 20% | 98% (active) | -1% | 12% | 97.2% (active) | -2% | 6% | 98.4% (active) | -4% | 13% | 83.2% (active) | 2% | 8% | 94% (active) | 0% | 33% | 98% (active) |
| O=C1O/C(=C(\Cc2ccccc2)c2ccccc2)N(c2ccccc2)C1=O | 5% | 30% | 69.2% | -6% | 23% | 18.6% | 0% | 28% | 22.9% | -5% | -9% | -30.2% | 0% | 13% | 14.9% | -6% | 21% | 28.8% |
| Nc1ccccc1C(=O)/C=C/c1ccccc1 | 19% | 73% (active) | 98.8% (active) | 4% | 57% | 99% (active) | -2% | 70% (active) | 94.6% (active) | -23% | 27% | 80.1% (active) | 11% | 73% (active) | 99.2% (active) | 21% | 84% (active) | 96.8% (active) |
| CCN(CC)CCCNc1ccc([N+](=O)[O-])c2nc3ccc(OC)cc3c(N)c12 | -13% | 62% | 44.2% | -20% | 27% | -5.3% | -7% | 44% | 79.2% (active) | 2% | 31% | 19.6% | -11% | 54% | 13.6% | -39% | 74% (active) | 62% |
| CCCCC/C=C/C/C=C\CCCCCCCC(=O)NC1CC(O)C(O)NC(=O)C2C(O)C(C)CN2C(=O)C(C(C)O)NC(=O)C(C(O)C(O)c2ccc(O)cc2)NC(=O)C2CC(O)CN2C(=O)C(C(C)O)NC1=O (stereo not drawn) (X1-[ξOrn(4,5-diOH)]T[Hyp][ξhTyr(βξ-OH,γξ-OH)]T[ξPro(3ξ-OH,4ξ-Me)]; lactam 1-C; configuration not given here) | 3% | 93% (active) | 89% (active) | 51% | 98% (active) | 90.8% (active) | 51% | 93% (active) | 90.3% (active) | 9% | 95% (active) | 83.8% (active) | 11% | 97% (active) | 89.9% (active) | 40% | 96% (active) | 88.6% (active) |
| CC(CN(C)C)C(=O)/C=C/c1c(Cl)cccc1Cl (configuration not stated) | 2% | 88% (active) | 86.7% (active) | 8% | 96% (active) | 46.4% | 11% | 94% (active) | 90.2% (active) | 2% | 44% | 29.4% | -1% | 92% (active) | 74.9% (active) | 3% | 97% (active) | 96.5% (active) |
| Cc1ccc(C2=Nc3c(c(C)nn3-c3ccccc3)N=C(C(=O)O)C2)cc1 | 1% | 78% (active) | 76.2% (active) | -23% | 87% (active) | 82.9% (active) | -3% | 62% | 88.4% (active) | -4% | 92% (active) | 87.5% (active) | 2% | 89% (active) | 83.4% (active) | -12% | 86% (active) | 59.3% |
| Cc1ccc([N+](=O)[O-])c2c(NCCCN(C)C)c3ccccc3nc12 | 79% (active) | 98% (active) | 97% (active) | 97% (active) | 99% (active) | 95.8% (active) | 93% (active) | 98% (active) | 97.2% (active) | 95% (active) | 99% (active) | 77.3% (active) | 35% | 97% (active) | 87.8% (active) | 92% (active) | 99% (active) | 97% (active) |
| OC(CN1CCc2ccccc2C1)c1ccc2ccccc2c1 (configuration not stated) | 23% | 64% | 86.5% (active) | 18% | 58% | 50.5% | 34% | 86% (active) | 88.5% (active) | 26% | 58% | 68.3% | 36% | 93% (active) | 94.6% (active) | 25% | 82% (active) | 45.3% |
| Cc1ccc(NCCN(C)C)c2c(=O)c3ccc(O)cc3sc12 | 56% | 96% (active) | 98.5% (active) | -3% | 82% (active) | 98.9% (active) | -1% | 88% (active) | 93% (active) | -3% | 85% (active) | 63.5% | -1% | 84% (active) | 98.2% (active) | 5% | 94% (active) | 99.2% (active) |
